Screening results from PubChem BioAssay.
DAX1 inh-1: inhibits human nuclear receptor DAX1 | 340,000 tested, 0.99% active | inhibition, % at 6.75 µM | HEK293 Gal4-DAX1 luciferase reporter, luminescence | AID 504766 | P51843;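 active means inhibition above the mean over all tested compounds plus 3 SD, cut at about 4.2% in these data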;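 further: inhibition shows as a rise in luminescence from relieved DAX1 repression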
ssDAF12 agonist: activates DAF-12 receptor from parasite S. stercoralis. HEK293 ssDAF-12/GRIP1 lit1-tk-luc reporter, luminescence; % of 3 µM dafachronic acid response. activation, % at 6.8 µM. 370,000 tested, 1% active. AID 652126;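 active means activation above the mean over all tested compounds plus 3 SD, cut at about 0.9% in these data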
AHR activator: activators of human aryl hydrocarbon receptor; P35869; AHR-responsive luciferase reporter cells, luminescence; 320,000 tested, 2.5% active; activation, % at 5 µM; in the data active means activation above about 47%
Target sequence (P35869 whole entry, looked up): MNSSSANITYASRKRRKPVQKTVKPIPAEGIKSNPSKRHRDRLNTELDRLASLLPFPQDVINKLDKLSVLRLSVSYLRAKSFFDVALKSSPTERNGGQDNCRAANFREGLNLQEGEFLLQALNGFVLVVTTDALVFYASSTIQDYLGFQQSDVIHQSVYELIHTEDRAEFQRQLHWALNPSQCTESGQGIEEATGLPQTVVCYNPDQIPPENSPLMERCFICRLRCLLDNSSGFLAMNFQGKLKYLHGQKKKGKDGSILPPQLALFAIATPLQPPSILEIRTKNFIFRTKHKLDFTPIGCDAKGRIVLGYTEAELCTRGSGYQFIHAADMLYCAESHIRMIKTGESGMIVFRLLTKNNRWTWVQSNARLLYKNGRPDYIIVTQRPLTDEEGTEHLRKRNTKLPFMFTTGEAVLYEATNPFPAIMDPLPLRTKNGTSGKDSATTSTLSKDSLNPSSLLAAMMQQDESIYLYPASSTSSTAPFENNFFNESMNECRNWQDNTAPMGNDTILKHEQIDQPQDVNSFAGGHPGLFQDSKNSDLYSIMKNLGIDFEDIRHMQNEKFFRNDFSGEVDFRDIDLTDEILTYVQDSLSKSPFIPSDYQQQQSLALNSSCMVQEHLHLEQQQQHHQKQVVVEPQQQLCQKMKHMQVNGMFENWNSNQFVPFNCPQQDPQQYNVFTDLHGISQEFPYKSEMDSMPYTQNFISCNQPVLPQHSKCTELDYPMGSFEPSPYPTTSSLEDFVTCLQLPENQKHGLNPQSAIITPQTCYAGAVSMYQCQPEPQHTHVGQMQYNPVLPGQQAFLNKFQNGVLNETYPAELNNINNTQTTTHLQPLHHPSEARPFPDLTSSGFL
hcDAF-12 act: activators of H. contortus DAF-12 nuclear receptor | HEK293 hcDAF-12 lit1-tk-luc reporter, luminescence; 0% DMSO, 100% Δ7-dafachronic acid | activation, % at 6.8 µM | 370,000 tested, 1.4% active | AID 652067;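 active means activation above the mean of all tested compounds plus 3 SD, cut at about 5.5% in these data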
DAX1 inh-2: blocks DAX1 repression of SF-1 activated StAR promoter | 370,000 tested, 1.1% active | AID 652010 | HEK293T StAR-luciferase reporter, SF-1/DAX-1 repression relief | inhibition, % at 6.8 µM;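 active means inhibition above the mean over all tested compounds plus 3 SD, cut at about 3.6% in these data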;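 further: higher inhibition means more luminescence from relief of DAX-1 repression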
hgDAF12 agonist: hgDAF-12 agonism, primary luciferase screen | HEK293 GAL4-hgDAF12 UAS-luciferase reporter, agonist luminescence; normalized to butyrate control | activation, % at 6.8 µM | AID 687014 | 370,000 tested, 1.8% active;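 active means activation above a cutoff set at the mean of all screened compounds plus 3 SD, cut at about 10% in these data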
Each line names hits and unclear results; the compound was inactive in the other large screens. In the library only some 5.7% were active in any assay of this set; here they are far more common.

CCN1Cc2c(/C=C/c3ccccc3)nc3ccc(OC)cc3c2N(c2cccc(Cl)c2)C1	AHR activator 65.0, hcDAF-12 act 5.7
COC(=O)c1sc2ncccc2c1OCc1cccc(Cl)c1	DAX1 inh-1 4.2
CNC(=S)N/N=C/c1cn(CCOc2cccc(OC)c2)c2ccccc12	AHR activator 56
Cn1c(N)c(C(=O)CSc2nnc(NC3CCCCC3)s2)c(=O)n(C)c1=O	none (no result: AHR activator)
CCOC(=O)c1ccc(NC(=S)Nc2ccccc2)cc1	ssDAF12 agonist 1.2
COC(=O)[C@]1(Cc2ccccc2)NC=C(C(=O)c2ccccc2)[C@@H]1c1cccs1	none (no result: DAX1 inh-1, AHR activator)
Cc1ccc(C)c(CC(=O)N2CCCC(c3cc(C(=O)NCc4ccccc4)no3)C2)c1 (centres undefined)	none (no result: DAX1 inh-1, AHR activator)
COc1cc(C=C2C(=O)c3ccccc3C2=O)cc(OC)c1	DAX1 inh-1 4.7
COc1cc(-c2coc3c(C(=O)NC4CCCCC4)cccc23)ccc1O	none (no result: DAX1 inh-1, AHR activator)
Cc1ccc(C)c(OCC(O)CN2C(C)CCCC2C)c1 (centres undefined)	none
O=C(COC(=O)c1cccc(-n2cnnn2)c1)Nc1c(Cl)cccc1C(F)(F)F	DAX1 inh-2 3.9
C[C@@H](C(=O)N1CCN(c2ccccc2)CC1)N1C(=O)C2CC=CCC2C1=O (some centres undefined)	none
Cn1c(CCN2CCCCC2)nc2cc([N+](=O)[O-])ccc21	none
COc1ccccc1CC(=O)Nc1ccc(C(=O)N2CCCCC2)cc1	DAX1 inh-2 3.9
O=C(NNC(=O)c1ccc(Cl)cc1Cl)c1ccncc1	none
CCOC(=O)c1c(C)[nH]c(C)c1S(=O)(=O)N(C)CC(=O)Nc1cc(C)ccc1OC	AHR activator 55.2
O=C(Nc1nnc([C@H]2C[C@H](O)[C@@H](CO)O2)s1)Nc1ccccc1F	none (no result: DAX1 inh-1, AHR activator)
CC1CC(=O)Nc2ccccc2N1S(=O)(=O)c1cccc(Cl)c1 (centres undefined)	none
CC(C)C(=O)Nc1nnc(COc2ccc(Cl)cc2)s1	none
CCOc1ccc(N)c(SSc2cc(OCC)ccc2N)c1	none
CC(=O)c1cnc2cc(-c3ccc(Cl)cc3)nn2c1C	AHR activator 71
Clc1cccc(-c2nc3c4ccccc4ccn3c2CC2CCCCC2)c1	ssDAF12 agonist 1.1 (no result: DAX1 inh-1, AHR activator)
N#CCCn1nc(-c2ccccc2)c2ccccc2c1=O	DAX1 inh-1 5.0
Cc1cc(Cl)ccc1Oc1ncc(-c2ccc(Cl)cc2)cn1	none
CCc1ccc(OCC(=O)O/N=C(\N)c2ccccn2)cc1	hgDAF12 agonist 11.4 (no result: DAX1 inh-1, AHR activator)
O=C(C[C@@H]1C/C=C\C[C@H](NC(=O)OCC2c3ccccc3-c3ccccc32)C(=O)OC[C@H]2CCCN2C1=O)NCCO	none (no result: ssDAF12 agonist, hcDAF-12 act, DAX1 inh-2, hgDAF12 agonist)
C/C(=N/OCO/N=C(\C)c1ccccc1)c1ccccc1	none
COc1ccc(/C=C2/C(=O)N(c3ccccc3)N=C2C)cc1Br	hcDAF-12 act 6.4
CCc1ccc(C(O)c2ncc(-c3ccc(C)cc3)[nH]2)cc1 (centres undefined)	none (no result: DAX1 inh-1, AHR activator)
Clc1ccc(COc2cccc(CNCc3ccncc3)c2)cc1	none
C/C(CCc1oc2ccc(Cl)cc2c1-c1ccc(C)o1)=N\O	none
O=C(NCc1ccc(Cl)cc1)c1ccc(OCC2CCCO2)cc1 (centres undefined)	none
Cc1ccsc1/C=N/n1c(-c2ccccn2)n[nH]c1=S	AHR activator 50.8, hcDAF-12 act 5.7
O=c1[nH]c(/C=C/c2ccc(Cl)cc2Cl)c([N+](=O)[O-])c(=O)[nH]1	none
CN(C)c1c2ccccc2nc2c(F)c(F)c(F)c(F)c12	none (no result: ssDAF12 agonist, hcDAF-12 act, DAX1 inh-2, hgDAF12 agonist)
C[C@H]1[C@H](c2ccccc2)Oc2ccc(Cl)cc2S(=O)(=O)N1C[C@@H]1CCCN1C(=O)OC(C)(C)C	none (no result: DAX1 inh-1, AHR activator)
CC(/C=N\NC(=O)CN1CCN(S(=O)(=O)c2ccc(C)cc2)CC1)=C\c1ccccc1	none
CCOC(=O)c1sc(NCc2ccco2)c(-c2nc3ccccc3s2)c1N	AHR activator 62, hcDAF-12 act 6.2
Oc1[nH]c2ccccc2c1C1=NCCCCC1	AHR activator 62
Cc1ccc(C(=O)/C=C\Nc2ccc(C)c(C)c2)cc1	hgDAF12 agonist 12.9
CCCCOc1ccc2c(c1)C(=O)c1cc(O)ccc1-2	hgDAF12 agonist 10.8
COc1ccc(Cc2nc(-c3ccc(Br)o3)no2)cc1OC	AHR activator 47
Cc1ccc(-c2nc(CS(=O)(=O)CC(=O)Nc3cc(F)ccc3F)c(C)o2)cc1	none
COCCCN1Cc2cccc(C(=O)O)c2C1=O	none
CC(=O)C1=C(C)NC(SCC(=O)c2ccc(Cl)cc2Cl)=C(C#N)C1c1ccco1 (centres undefined)	AHR activator 106.6
COc1cccc(C2c3[nH]c4ccccc4c3CCN2Cc2ncc[nH]2)c1 (centres undefined)	none
Cn1c(CN2CCN(C(=O)c3ccccc3)CC2)nc2cc([N+](=O)[O-])ccc21	ssDAF12 agonist 0.9
CC1(NC(=S)NCCCCCCNC(=S)NC2(C)CCS(=O)(=O)C2)CCS(=O)(=O)C1 (centres undefined)	DAX1 inh-1 5.0
CCCCCCCC(=O)N[C@H]1CC[C@@]23CCCN2C(=O)CCC[C@H]3[C@H]1C	none (no result: DAX1 inh-1, AHR activator, DAX1 inh-2)
O=C(NC1CCCCC1)C1c2ccccc2OCC(=O)N1Cc1ccco1 (centres undefined)	DAX1 inh-2 4.4 (no result: DAX1 inh-1, AHR activator)
CCCOC(=O)c1ccc(NC(=O)CC(C)(C)C)cc1	DAX1 inh-2 3.8, hgDAF12 agonist 13
Cn1c(C(=O)NC2CCCCCC2)cc2c(=O)n(C)c3ccccc3c21	AHR activator 51
Cc1ccc2[nH]c3c(=O)n(N)c(C)nc3c2c1	AHR activator 48 (no result: DAX1 inh-1)
Cc1cc(C)nc(NC(=O)c2ccc3c(c2)OCO3)c1	none (no result: DAX1 inh-1, ssDAF12 agonist, hcDAF-12 act, DAX1 inh-2, hgDAF12 agonist)
O=C(NNC(=S)Nc1cccc2ccccc12)c1cccc(Br)c1	none
O=C1c2ccccc2NC(c2cccc(O)c2)N1c1ccccc1 (centres undefined)	none
COc1ccc(Br)cc1S(=O)(=O)NCCN1CCOCC1	DAX1 inh-1 4.5
CCOC(=O)C1CCN(C(=O)c2cc3c(=O)n4cccc(C)c4nc3s2)CC1	hcDAF-12 act 6.5
COCCCNC(=O)[C@@H](Cc1ccccc1)NC(=O)[C@H]1O[C@@H](n2ccc(=O)[nH]c2=O)[C@H](O)[C@@H]1O	none (no result: DAX1 inh-1, AHR activator)
Cc1cc(C(=O)Nc2nc3ccc(Cl)cc3s2)nn1C	hgDAF12 agonist 11 (no result: DAX1 inh-1)
CCN(Cc1nc2cc(Cl)ccc2c(=O)[nH]1)C(=O)CN1C(=O)NC2(CCCCC2C)C1=O (centres undefined)	none (no result: AHR activator)
Cc1nnc(N/N=C/c2ccc(Br)cc2)n1N	none
O=C(Cc1ncc(C(F)(F)F)cc1Cl)NCCc1ccccn1	none
COC(=O)c1cnc(SCc2ccc(Cl)cc2)n1C	none
O=[N+]([O-])c1cccc2ccc(/C=C/c3ccc(Cl)cc3)nc12	AHR activator 62
